Shiga inhibitor: blocks Shiga toxin action in Vero cells | Vero cells, Shiga toxin protein synthesis inhibition reporter | inhibition, % at 38.7 µM | 290,000 compounds, 9.2% hits | AID 2315; in the data active means inhibition mostly above about 28%, no sharp cut-off; inactive means mostly below about 43%; further: 0% is about no effect
Cycloheximide cs: affects cycloheximide protein synthesis inhibition readout, counter-screen. 300,000 compounds, 12% hits. cell reporter, cycloheximide protein synthesis inhibition counterscreen. AID 2314. max response, %; in the data active means max response mostly above about 13%, no sharp cut-off; inactive means mostly below about 14%; further: read at 38.3 µM for the half of the compounds with a filed dose; 0% is about no effect
NS1 inh: influenza NS1 inhibition; Potency, µM (top dose mostly 46.1 µM), without a hit: top-dose activity, positive = more growth; 270,000 compounds, 0.4% hits; AID 2326; calls by dose curve; further: potency means the concentration at half of the fitted maximal effect; actives are rising curves; nearly all actives have a fitted effect of over 50% in size
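In this qHTS, NS1 from influenza A is expressed in budding yeast, where it slows growth. Cells are switched from glucose to 2% galactose medium (pH 6.0, -URA), treated with compound, and growth recovery is read at OD600.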
Pf growth 96h: P. falciparum growth inhibition at 96 hours | P. falciparum luciferase reporter growth, 96 h | Potency, µM (top dose mostly 28.7 µM), inactives show at the highest dose activity change, negative = inhibition, hits mostly inhibitors | 320,000 compounds, 6.9% hits; further: potency means the concentration at half of the fitted maximal effect; on the % scale 0 is the no-effect control and ±100 the full control effect
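P. falciparum expressing integrated firefly luciferase, in erythrocytes at 2% hematocrit, 0.05% parasitemia, incubated with compounds 96 h at 37 C, 5% CO2. Growth inhibition read as loss of luminescence; two-generation exposure targets delayed-death apicoplast inhibitors.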
Pf growth 48h: P. falciparum growth inhibition at 48 hours (one generation); P. falciparum luciferase growth in erythrocytes, 48 h; Potency, µM (top dose mostly 28.7 µM), for the others: top-dose activity change, negative = inhibition, usual class: inhibitors; 310,000 compounds, 5.9% hits; further: potency means the concentration at half of the fitted maximal effect; on the % scale 0 is the no-effect control and ±100 the full control effect
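A one-generation exposure of luciferase-tagged malaria parasites in RPMI 1640/Albumax erythrocyte culture, 37 C and 5% CO2. Inhibition is inferred from decreased luminescence after adding detection reagent.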
* marks the source's active call; other numbers are inactive results; ? = inconclusive; nt = no result given. This is a sample that favours compounds with a hit; in the whole collection about 21% have one here. Unless noted, the call rests on the fitted dose curve; in most records, active means well fitted inhibition curve with a large enough effect; inconclusive means small, poorly fitted or top-dose-only effect, or another doubt; inactive means no such curve, though single readings can be large or run the other way.

SMILES | Shiga inhibitor | Cycloheximide cs | NS1 inh | Pf growth 96h | Pf growth 48h
O=C(Nc1ccccc1)Nc1ccccc1 | 93* | 48* | nt | nt | nt
O=C(C1CCCN(S(=O)(=O)c2ccc(F)cc2)C1)N(Cc1cccs1)C1CC1 (configuration not stated) | 18 | -2 | -14% | ? | ?
S=C(Nc1ccc2cn[nH]c2c1)Nc1ccc(Cl)cc1Cl | 47 | 18* | 0% | 15% | 15%
CC(=O)Nc1ccc(NS(=O)(=O)c2ccc(CN3C(=O)c4cccnc4C3=O)cc2)cc1 | -12 | 5 | 0% | -7% | -35%
COc1cc(/C=N/NC(=O)CN2CCCCC2)ccc1OCc1ccc(Br)cc1 | -2 | 12* | 9% | -4% | 3%
c1cc2[nH]snc2c2nc(C3CC3)nc12 | 31 | 28* | -87% | 62% | 20%
CCc1ccc(NCc2nc3ccccc3c(=O)[nH]2)cc1 | 88* | 25* | 2% | -40% | -61%
CNC(=O)NC(=O)CN1C(=O)NC2(CCOc3ccccc32)C1=O (configuration not stated) | 28 | -5 | 2% | -12% | -10%
Cc1cc2c(=O)n(CC(=O)N3CCN(c4ccc(F)cc4)CC3)cnc2s1 | -4 | -1 | 3% | 178% | 0%
COC(=O)N/N=C1/C/C(=N\NC(=O)OC)c2ccccc21 | 17 | -2 | nt | ? | ?
COC(=O)CSc1nc2sc3c(c2c(=O)n1C1CCCCC1)CCN(C)C3 | 23 | 8 | 17% | 71% | nt
CCOc1ccc2nc(N3CCCC(C(=O)NCCCN4CCOCC4)C3)sc2c1 (configuration not stated) | 58* | 28* | 2% | ? | 29%
COc1ccc(-c2csc(N3C(=N)SCC3=O)n2)cc1 | 163* | 49* | 5% | 188% | 135%
CCc1nnc2n1N=C(c1ccc(-c3cc(Cl)ccc3Cl)o1)CS2 | -3 | -1 | 0% | 9.3µM* | nt
O=C(CN1C(=O)C(=O)N(Cc2ccco2)C1=O)NC1CCCCC1 | -13 | -2 | nt | -2% | 13%
CCC(C)(C)n1nnnc1C(c1ccc(C)cc1)N1CCN(Cc2ccc3c(c2)OCO3)CC1 (configuration not stated) | -3 | -4 | 3% | ? | 15µM*
O=C(COC(=O)CNC(=O)c1ccc(Cl)cc1Cl)NC1CCCCC1 | -3 | 14 | 3% | -15% | 1%
COc1ccc(Cl)cc1NC(=O)CN(C)C(=O)CSc1ccc2c(c1)OCCO2 | nt | nt | nt | 36% | ?
COC(=O)C1=C(C)N(Cc2ccccc2)C(=NCc2ccccc2)N[C@H]1c1cccc(F)c1 | -6 | -4 | -6% | 9.3µM* | ?
Cc1cc(C)n2cc(CSc3nnc(SCc4cn5c(C)cc(C)nc5n4)s3)nc2n1 | 16 | -1 | 8% | nt | 1%
CC1(C)CC(NCc2ccc3c(c2)OCO3)CCO1 (configuration not stated) | -18 | -5 | 6% | ? | 27%
Cc1cc(NC(=O)C(Cl)c2ccccc2)no1 (configuration not stated) | -3 | 1 | -26% | 16% | ?
CCOc1ccc(/C=C2\SC(=S)N(CC(=O)Nc3ccccn3)C2=O)cc1 | -4 | -3 | 14% | 2% | 43%
CSc1ncnc2c1ncn2CC(=O)[C@H]1CC[C@H]2[C@H]3CCC4=CC(=O)CC[C@@]4(C)[C@@H]3CC[C@@]12C | nt | nt | 5% | nt | nt
Cc1ccc(S(=O)(=O)N2CCN(C(=O)CCc3nc4ccccc4c(=O)[nH]3)CC2)c(C)c1 | nt | nt | nt | 12µM* | ?
SMILES | Shiga inhibitor | Cycloheximide cs | NS1 inh | Pf growth 96h | Pf growth 48h
Cc1ccnc(SCC(=O)c2cccs2)n1 | 84* | 38* | 13% | 291% | 145%
S=C(NC1CCCCC1)N1CCN(Cc2ccccc2Cl)CC1 | 1 | 0 | -2% | ? | ?
COc1ccc(NC(=S)NC(C)Cc2cccs2)cc1 (configuration not stated) | 68* | 29* | nt | -13% | 46%
Cn1nc(C(=O)OCc2ccccc2F)c2ccccc2c1=O | 35* | 12 | nt | 36% | 21%
Cc1c(C(=O)N(C)c2ccccc2Cl)cnn1-c1ccccc1 | 30* | 12* | 28% | -14% | 2%
O=C(O)c1ccc(N/N=C/c2ccncc2)cc1 | 35* | 25* | -2% | 34% | 173%
c1ccc(NCC2OCc3ccccc3CO2)cc1 | 98* | 43* | 16% | 7% | 106%
O=C(C1=C[C@@H](c2ccc(Br)cc2)C[C@@H](OCc2ccc(CO)cc2)O1)N1CCN(Cc2ccccc2)CC1 | -12 | 1 | -5% | 12µM* | ?
N#C/C(=C/c1cn(CC(=O)O)c2ccccc12)C(=O)NCc1ccccc1 | -7 | -2 | nt | ? | 4%
CC[C@@H](C)C(NC(=O)OC(C)(C)C)c1cn([C@@H](Cc2cc3ccccc3[nH]2)C(=O)N2CCN(C(=O)OC(C)(C)C)CC2)nn1 (some centres not stated) | -12 | 1 | 5% | 3.7µM* | ?
COc1cc2c(cc1OC)C(C(C(=O)N(CCc1ccc(OC)c(OC)c1OC)CCc1ccc(OC)c(OC)c1OC)c1ccccc1)=NCC2 (configuration not stated) | 18 | 11 | nt | 1.5µM* | 1.3µM*
c1ccc(-c2noc(-c3ccc4ccccc4c3)n2)nc1 | -15 | -4 | -2% | nt | -95%
C/C(=N\NC(=O)c1c(Cl)c(C)nn1C)c1cccc(NC(=O)COc2ccc(Cl)cc2)c1 | 14 | 9 | -7% | ? | nt
O=C(c1cc2cc(Br)ccc2o1)N1CCCC1 | 61* | 39* | -33% | -27% | -61%
CCOC(=O)COc1c(/C=N\OC)cc(Cl)cc1OC | 14 | -3 | nt | 30% | 11%
CCn1ccnc1CN(C)Cc1cn(-c2ccc(C)cc2)nc1-c1cccc(C)c1 | 12 | -2 | 3% | ? | 6.6µM*
CCOC(=O)C/C(N)=N/N(C)c1ncc(C(F)(F)F)cc1Cl | 13 | -6 | 17% | -14% | -12%
O=C(C1CCCCC1)N1CCCC(c2nc3c(nnn3Cc3ccccc3)c(=O)[nH]2)C1 (configuration not stated) | -20 | -2 | 0% | nt | ?
CCN1CCN(c2ccc(NC(=O)c3ccco3)cc2)CC1 | 34* | 42* | 10% | 5% | 86%
COC(=O)c1c(NC(=O)COC(=O)C2CCC2)sc(C)c1C | nt | nt | nt | 13% | -28%
O=C(NCCc1ccccc1)c1nc(-c2cccs2)no1 | 90* | 45* | -51% | 0% | 27%

Source: PubChem BioAssay (National Center for Advancing Translational Sciences (NCATS))
